Only some compounds are listed: those with a hit (about 0.53% of all), similar ones and a draw of the others.
TcdB inh: inhibitors of Clostridioides difficile toxin B glycohydrolase | P18177 | TcdB glycohydrolase enzymatic assay, plate reader | inhibition, % at 9.99 µM | 0.24% of 350,000 active; in the data active means inhibition above about 10%
Y pestis TopoI: blocks Yersinia pestis topoisomerase I activity; activity, % at 10 µM; 0.064% of 360,000 active; Y. pestis Topo-I cleavage product accumulation, plate reader; in the data active means activity above about 50%, passing the limit was not always enough; inconclusive means no clear call, values can overlap the other calls
BioA inh: inhibitors of Mycobacterium tuberculosis BioA enzyme | inhibition, % at 9.99 µM | 0.096% of 360,000 active | purified M. tuberculosis BioA enzyme, plate reader; in the data active means inhibition above about 40%; inconclusive means no clear call, values can overlap the other calls
PrP UTR inh: inhibition of PrP 5' UTR reporter expression. 0.35% of 340,000 active. cell-based PrP 5' UTR mRNA reporter, plate reader. AID 488862. inhibition, % (concentration not given with the values); in the data active means inhibition above about 52%
Of the large screens only hits and unclear results are named; the others gave an inactive call.

Oc1ccc(/C=N/Nc2ncnc3nc[nH]c23)cc1	TcdB inh 10 (no result: PrP UTR inh)
Cc1ccc(Cl)cc1NC(=O)C1CC(=O)Nc2ncnn21 (configuration not stated)	none
CC(C)C#Cc1ccc2c(c1)O[C@@H](CN(C)C(=O)NC(C)C)[C@@H](C)CN([C@@H](C)CO)S2(=O)=O	none (no result: TcdB inh, Y pestis TopoI, PrP UTR inh)
CN(Cc1c(F)cccc1Cl)C(=O)c1ccc(COc2ccccc2)cc1	Y pestis TopoI 55
O=C(NCC[C@H]1CC[C@H](NS(=O)(=O)c2cccc(F)c2)[C@H](CO)O1)c1cnccn1	none (no result: Y pestis TopoI, PrP UTR inh)
CC(C)C#Cc1ccc2c(c1)O[C@@H](CN(C)C(=O)NC(C)C)[C@H](C)CN([C@@H](C)CO)S2(=O)=O	none (no result: TcdB inh, Y pestis TopoI, PrP UTR inh)
COC(=O)C1=C(c2ccc(OCc3ccccc3)cc2)C[C@@H]2CC[C@H]1N2C(=O)NCCCc1ccccc1	TcdB inh 12
COc1ccc(CCNC(=O)C2CC2)cc1	none (no result: BioA inh)
O=C(CCN1c2ccccc2Sc2ccccc21)OCC(=O)N1CCN(C(=O)c2ccco2)CC1	Y pestis TopoI 52 (no result: TcdB inh)
CC(C)NC(=O)N1CC[C@@H]2[C@H]1c1cc(-c3cccc(F)c3)ccc1N(C)[C@@H]2CO	none (no result: TcdB inh, Y pestis TopoI, PrP UTR inh)
Cc1noc(C)c1C(=O)N(C)C[C@@H]1OCc2ccccc2-c2c(n(C)c3ccccc23)C(=O)N([C@@H](C)CO)C[C@@H]1C	none (no result: Y pestis TopoI, PrP UTR inh)
Cc1ccc(-c2nnc(SCC#CCOC(=O)c3cccs3)o2)cc1	Y pestis TopoI 56 (no result: TcdB inh, BioA inh)
CNc1n[nH]c(=S)s1	TcdB inh 24
CCSc1nnc(NC(=O)C2CC2c2ccccc2)s1 (configuration not stated)	TcdB inh 12 (no result: BioA inh)
CC=Cc1ccc2n(c1=O)C[C@H]1[C@H](CO)[C@@H](C(=O)N3CCCCC3)N(Cc3ccccc3OC)[C@@H]21 (mixture of isomers)	none (no result: Y pestis TopoI, PrP UTR inh)
COc1cccc2oc3cc(C#CC4(O)CCCCC4)ccc3c(=O)c12	none
Cn1nnc2cc(C(=O)Nc3ccccc3)ccc21	none
CC(C)NC(=O)N1CC[C@@H]2[C@H]1c1cc(-c3ccccc3)ccc1N(C)[C@H]2CO	TcdB inh 15 (no result: Y pestis TopoI, PrP UTR inh)
C#CCOCCOCCOCCNc1nc(N2CCN(C(=O)CCCCCCCCCCNC(=O)[C@H]([C@@H](C)CC)n3cc(CCCCCN)nn3)CC2)nc(N2CCN(C(=O)CCCCCCCCCCNC(=O)[C@H]([C@@H](C)CC)n3cc(CCCCN=C(N)N)nn3)CC2)n1	Y pestis TopoI 105 (no result: TcdB inh)
Cc1cc(C(=O)CSc2nnc(-c3ccccc3)n2-c2ccccc2)c(C)n1-c1ncn[nH]1	none (no result: TcdB inh)
O=C(NNC(=O)c1ccc2ccccc2c1)c1cccc(F)c1	none
COc1ccc2[nH]c3c(=O)n(CCCCC(=O)NCCN4CCCC4)c(=S)[nH]c3c2c1	TcdB inh 11
Oc1ccccc1-c1cnc2cccnn12	TcdB inh 47 (no result: PrP UTR inh)
CCOC(=O)c1cc([N+](=O)[O-])sc1N	TcdB inh 29
CN1c2ccc(-c3ccccc3)cc2[C@@H]2[C@@H](CCN2C(=O)CN2CCOCC2)[C@H]1CO	none (no result: Y pestis TopoI, PrP UTR inh)
CCC(=O)N1CC(=O)N2[C@H](C1)[C@H](c1ccc(C#CC3CCCCC3)cc1)[C@@H]2CO	none (no result: Y pestis TopoI, BioA inh, PrP UTR inh)
Cc1ccccc1-c1nnc(SCC(=O)NC2CCCCC2)o1	none (no result: TcdB inh, BioA inh)
COC(=O)C1=C(c2ccc(-c3ccccc3)c(F)c2)C[C@@H]2CC[C@H]1N2C(=O)NCc1ccco1	Y pestis TopoI 56
C[C@@H]1CN([C@H](C)CO)C(=O)Cc2cc(NC(=O)Cc3ccccc3)ccc2O[C@@H]1CN(C)S(=O)(=O)c1cn(C)cn1	none (no result: TcdB inh, Y pestis TopoI, PrP UTR inh)
C[C@@H]1CCCCO[C@H](CN(C)C(=O)Nc2ccc(F)cc2)[C@@H](C)CN([C@H](C)CO)C(=O)c2cc(NS(=O)(=O)c3cn(C)cn3)ccc2O1	none (no result: Y pestis TopoI, PrP UTR inh)
C[C@H](CO)N1C[C@H](C)[C@H](CN(C)Cc2ccc(Oc3ccccc3)cc2)Oc2cc(-c3ccncc3)ccc2S1(=O)=O	TcdB inh 17 (no result: Y pestis TopoI, PrP UTR inh)
CC(Oc1ccccc1)C(=O)NC1C(=O)N2C1SC(C)(C)C2C(=O)O (configuration not stated)	none (no result: BioA inh)
CCCNC(=O)[C@H]1[C@H](CO)[C@H]2Cn3c(ccc(-c4cccc(OC)c4)c3=O)[C@@H]1N2CC	none (no result: Y pestis TopoI, BioA inh, PrP UTR inh)
Cc1c(Cl)cccc1NC(=O)C1Cc2ccccc2CN1C(=O)c1ccccc1 (configuration not stated)	TcdB inh 11 (no result: BioA inh)
COc1ccc(C(=O)Nc2ccccc2C(=O)O)cc1Cl	TcdB inh 10 (no result: BioA inh)
S=C(c1cn(Cc2ccccc2)c2ccccc12)N1CCOCC1	TcdB inh 17 (no result: BioA inh)
COC(=O)c1ccc(Oc2nc(N3CCCCC3)nc(N3CCOCC3)n2)cc1	none (no result: TcdB inh)
Cc1nc(-c2cccnc2)sc1C(=O)Nc1ccc(C(F)(F)F)cc1	none (no result: TcdB inh)
CC(C)C#Cc1ccc2c(c1)O[C@@H](CN(C)Cc1cccnc1)[C@H](C)CN([C@@H](C)CO)S2(=O)=O	none (no result: Y pestis TopoI, PrP UTR inh)
CN(C)c1ccc(NC(=O)/C=C/c2c(Cl)cccc2Cl)cc1	TcdB inh 13 (no result: BioA inh)
Cc1cc(NC(=O)C(C)SCC(=O)N(C)CC(=O)Nc2ccc(F)cc2)no1 (configuration not stated)	Y pestis TopoI 101
C/C=C/c1ccc2c(c1)O[C@@H](CN(C)Cc1ccccn1)[C@@H](C)CN([C@H](C)CO)S2(=O)=O	none (no result: Y pestis TopoI, PrP UTR inh)
CCCN(C)C[C@H]1OCCCC[C@H](C)Oc2ccc(NC(=O)CCC(F)(F)F)cc2C(=O)N([C@H](C)CO)C[C@@H]1C	none (no result: Y pestis TopoI, PrP UTR inh)
CC(C)C(=O)Nc1cccc(COc2ccc(CN(Cc3ccccc3)C(=O)OC(C)(C)C)cc2)c1	Y pestis TopoI 53
Cc1ccccc1NS(=O)(=O)c1ccc(OCC(=O)N2CCCCC2)cc1	TcdB inh 11 (no result: PrP UTR inh)
Fc1ccc(-c2nc3ccc(Br)cn3c2Cc2ccccc2)cc1	TcdB inh 13 (no result: PrP UTR inh)
CCn1c(=S)[nH]c2c(=O)n(C)c(=O)n(C)c21	TcdB inh 46
CC(=O)OCC(=O)[C@@]12OC(C)(C)O[C@@H]1C[C@H]1[C@@H]3C[C@H](F)C4=CC(=O)C=C[C@]4(C)[C@@]3(F)[C@@H](O)C[C@@]12C	none (no result: TcdB inh, Y pestis TopoI)
Cn1nc(-c2ccccn2)nc2c(=O)n(C)c(=O)nc1-2	none
CCOC(=O)CSc1nc2ccccc2c(=O)n1CC1CCCC1	Y pestis TopoI 58 (no result: TcdB inh)
Cc1noc(C)c1NC(=O)N(C)C[C@H]1OCCCC[C@@H](C)Oc2ccc(NC(=O)Cc3ccccc3)cc2C(=O)N([C@H](C)CO)C[C@H]1C	none (no result: Y pestis TopoI, PrP UTR inh)
CCc1nn(C(C)C(=O)N(C)Cc2ccccc2)c(=O)c2cc3occc3n12 (configuration not stated)	none
O=C(COC(=O)CCC1CCCC1)Nc1ccccc1Br	none
O=C(COc1ccccc1)Nc1ccc(S(=O)(=O)Nc2ncccn2)cc1	TcdB inh 17 (no result: BioA inh)
CC(C)NC(=O)N1[C@@H](CO)[C@@H](c2ccccc2)C12CN(Cc1ccc(F)cc1)C2	none (no result: Y pestis TopoI, BioA inh, PrP UTR inh)
COC(=O)C[C@H]1CC[C@@H]2[C@@H](COc3ccc(NC(=O)c4cccc(OC)c4)cc3C(=O)N2C)O1	TcdB inh 11 (no result: Y pestis TopoI, PrP UTR inh)
Cc1ccc2nc(Nc3nc(CSc4nc5ccccc5s4)cc(=O)[nH]3)nc(C)c2c1	none (no result: TcdB inh)
C[C@@H]1CCCCO[C@@H](CN(C)CC2CCCCC2)[C@@H](C)CN([C@@H](C)CO)C(=O)c2cc(NS(=O)(=O)c3cn(C)cn3)ccc2O1	none (no result: Y pestis TopoI, PrP UTR inh)
Cc1ccc(-n2c(C)cc(C(=O)Cn3nc(C(=O)O)c4ccccc4c3=O)c2C)cc1	Y pestis TopoI 79 (no result: BioA inh)

Screens as filed in PubChem BioAssay.
